Screening results deposited in PubChem by National Center for Advancing Translational Sciences (NCATS).
FMDV antiviral: foot and mouth disease virus antiviral activity; FMDV antiviral cell-based qHTS; Potency, µM (titrated, usually from 57.9 µM), for inactives: at the top dose activity change, negative = inhibition, usual class: inhibitors; actives 1.2% (n = 410,000); AID 1159524; calls by dose curve; tested in HEK293T cells; note: read-out not given here; potency is the fitted concentration of half-maximal effect; nearly all actives have a fitted effect of over 45% in size
VACV mCherry inh: inhibitors of vaccinia virus infection (mCherry reporter signal). Vaccinia virus mCherry reporter infection, fluorescence. Potency, µM (series often up to 36.5 µM), inactives show top-dose activity change, negative = inhibition, most hits filed as inhibitors. actives 0.63% (n = 310,000). AID 720579; calls by dose curve; tested in A549 cells; note: potency is the fitted concentration of half-maximal effect; nearly all actives have a fitted effect of over 35% in size
HCV inh: blocks hepatitis C virus; Huh7.5.1 HCVcc-Cre infection, luciferase reporter, 44 h; Potency, µM (highest dose often 41.8 µM), inactives show at the top dose activity change, negative = inhibition, hits mostly inhibitors; actives 3.4% (n = 340,000); AID 651820; note: potency is the fitted concentration of half-maximal effect
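A cell-based infection assay in which seeded cells (1,000 per well) receive test compound after 4 h, are inoculated with HCVcc-Cre at approximately 0.5 moi, and are incubated 44 h before luminescence detection.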
HCMV antiviral: human cytomegalovirus inhibition; HFF cells, HCMV-luciferase reporter, 72 h; active compounds read low; activity change, negative = inhibition, % at 57.5 µM; actives 4.5% (n = 410,000); AID 1259415; in the data active = activity change below about -60%; inconclusive = no clear call, values can overlap the other calls; inactive = above about -39%
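Inhibition of viral replication was scored as loss of reporter luminescence in HFFs infected with HCMV-luciferase (MOI 1 PFU/cell) for 72 h; compounds tested at 2 doses, normalized to buffer and Salinomycin controls.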
VACV Venus inh: vaccinia inhibition (Venus reporter); AID 720580; actives 0.46% (n = 330,000); Potency, µM (top dose mostly 36.5 µM), for inactives: top-dose activity change, negative = inhibition, actives largely listed as inhibitors; Vaccinia virus Venus reporter expression, fluorescence; calls by dose curve; tested in A549 cells; note: potency is the fitted concentration of half-maximal effect; nearly all actives have a fitted effect of over 30% in size
Giardia FBPA inh: Giardia lamblia aldolase inhibition. purified Giardia FBPA. Potency, µM (doses to about 59.6 µM), without a hit: top-dose activity, negative = inhibition, hits mostly inhibitors. actives 0.71% (n = 290,000). AID 2451; note: potency is the fitted concentration of half-maximal effect; nearly all actives have a fitted effect of over 55% in size
Target sequence (A8B2U2 whole entry, looked up): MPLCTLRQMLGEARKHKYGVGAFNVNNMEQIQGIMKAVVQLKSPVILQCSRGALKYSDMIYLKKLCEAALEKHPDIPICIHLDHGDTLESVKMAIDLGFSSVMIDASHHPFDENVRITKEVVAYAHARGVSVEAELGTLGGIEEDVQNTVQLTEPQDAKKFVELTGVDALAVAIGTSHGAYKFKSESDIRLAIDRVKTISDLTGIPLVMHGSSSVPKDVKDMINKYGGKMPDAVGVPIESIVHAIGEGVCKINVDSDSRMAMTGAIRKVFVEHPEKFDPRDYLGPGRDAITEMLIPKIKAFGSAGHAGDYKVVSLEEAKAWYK
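Giardia FBPA (40 nM reagent) was preincubated 10 min at RT with compound (up to 57.5 uM final), then substrate plus GAPDH/TPI/NAD/arsenate coupling system with diaphorase/resazurin was added; resorufin fluorescence (525/598 nm) was read after 20 min.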
* hit, by the source's call; [ ] = remark or other dose. Compounds with a hit are over-represented: about 7.5% of the library has one in this group of screens. Unless noted, calls come from the whole dose curve; as a rule, active = well fitted curve in the direction sought with a large enough effect; inconclusive = small, poorly fitted or top-dose-only effect, or another doubt; inactive = no such curve, though single readings can be large; an effect the other way counts as inactive or inconclusive. % is set by controls: 0 for no effect and ±100 for the full control effect.

What do the screens show for `CCCCCC(/C=N/Nc1ccc(S(=O)(=O)N2CCOCC2)cc1[N+](=O)[O-])=C\c1ccccc1`?
FMDV antiviral: -16.5%; HCV inh: -0.1%; HCMV antiviral: -95.6*; Giardia FBPA inh: -7.0%

Results for O=C(COc1ccc(C(=S)N2CCOCC2)cc1)Nc1ccccc1C(F)(F)F ?
FMDV antiviral: -20.3%; VACV mCherry inh: -18.8%; HCV inh: inconclusive; HCMV antiviral: -87.1*; VACV Venus inh: -13.5%; Giardia FBPA inh: 6.2%

How did CCN1CCN(CCNC(=O)c2ccc3c(c2)N(Cc2cccc(Cl)c2)C(=O)c2ccccc2S3=O)CC1 (stereo not given) do in these assays?
FMDV antiviral: 27.3%; VACV mCherry inh: -4.7%; HCV inh: inconclusive; HCMV antiviral: -72.8*; VACV Venus inh: -29.7%; Giardia FBPA inh: 6.4%

Results for COc1ccc(NC(=O)c2ccc(NC(=O)c3cccnc3)cc2)cc1 ?
FMDV antiviral: -14.8%; VACV mCherry inh: inactive; HCMV antiviral: -8.4; VACV Venus inh: -9.9%

What do the screens show for `O=S(=O)(Nc1ccc2c(c1)OCCO2)c1cccs1`?
VACV mCherry inh: inactive; HCV inh: 4.4%; HCMV antiviral: -76.7*; VACV Venus inh: -18.3%; Giardia FBPA inh: -15.4%

Results for O=C(CNC(=O)c1ccccc1)NCCCSc1ccccc1 ?
FMDV antiviral: 38.7%; VACV mCherry inh: inactive; HCV inh: 0.7%; HCMV antiviral: 28.9; VACV Venus inh: -14.6%

Results for COc1cc(C(=O)NNC(=O)CNC(=O)C2CCCCC2)ccc1OC(C)C ?
FMDV antiviral: -10.7%; VACV mCherry inh: -8.4%; HCV inh: 7.9%; HCMV antiviral: 13.9; VACV Venus inh: -11.3%

Results for O=C(Nc1ccc(N2CCN(Cc3ccccc3)CC2)cc1)c1cccnc1 ?
FMDV antiviral: -25.1%; HCV inh: -31.5%; HCMV antiviral: -61.1*; VACV Venus inh: -14.0%; Giardia FBPA inh: 0.2%

How did O=C(/C=C/c1ccc2c(c1)OCO2)Nc1nc(-c2ccccc2)cs1 do in these assays?
FMDV antiviral: 14.1µM*; VACV mCherry inh: inconclusive; HCV inh: 6.31µM*; HCMV antiviral: inconclusive; VACV Venus inh: inconclusive; Giardia FBPA inh: -9.9%

How did CCOCCOC(=O)c1ccc(NC(=O)c2cc3ccccc3o2)cc1 do in these assays?
FMDV antiviral: -2.7%; VACV mCherry inh: -5.5%; HCV inh: 2.9%; HCMV antiviral: 49.0; VACV Venus inh: -6.8%

How did CC(=O)N/C(=C\c1ccccc1)C(=O)OCc1cc(C)ccc1C do in these assays?
FMDV antiviral: 31.6%; VACV mCherry inh: 20.2%; HCV inh: -29.8%; HCMV antiviral: -29.0; VACV Venus inh: 1.7%; Giardia FBPA inh: 12.4%

How did CC(Oc1ccccc1)C(=O)Nc1ccc(C(=O)OCc2cc(=O)n3nc(C4CC4)sc3n2)cc1 (stereo not given) do in these assays?
FMDV antiviral: 28.2µM*; VACV mCherry inh: inconclusive; HCMV antiviral: inconclusive; VACV Venus inh: -2.4%

What do the screens show for `Cc1ccc(Sc2ncnc3onc(C)c23)c(C)c1`?
FMDV antiviral: -27.7%; VACV mCherry inh: inconclusive; HCV inh: -3.8%; HCMV antiviral: 15.3; VACV Venus inh: -2.5%; Giardia FBPA inh: 0.2%

What do the screens show for `CN(Cc1ccccc1)S(=O)(=O)c1ccc(NC(=O)C2CCCO2)cc1` (stereo not given)?
FMDV antiviral: -15.0%; VACV mCherry inh: inactive; HCV inh: -14.8%; HCMV antiviral: 6.2; VACV Venus inh: -10.2%; Giardia FBPA inh: 5.8%

How did COc1ccc2nccc(/C=C/c3ccc(N(C)C)cc3)c2c1 do in these assays?
VACV mCherry inh: -13.0%; VACV Venus inh: -8.9%

Results for CCOC(=O)C1=C(c2cccc(Oc3ccccc3)c2)NC(=S)NC1C (stereo not given) ?
FMDV antiviral: -21.9%; HCV inh: 8.91µM*; HCMV antiviral: inconclusive; VACV Venus inh: -27.3%; Giardia FBPA inh: -0.4%

What do the screens show for `CCN1CCc2c(sc(NC(=O)C3COc4ccccc4O3)c2C(N)=O)C1` (stereo not given)?
FMDV antiviral: 24.9%; VACV mCherry inh: -16.9%; HCMV antiviral: -71.2*; VACV Venus inh: inconclusive; Giardia FBPA inh: -19.2%

How did Cc1cccc(NC(=O)Cn2cc(C(=O)c3ccccc3)c3ccccc32)c1 do in these assays?
FMDV antiviral: -21.4%; VACV mCherry inh: -15.3%; HCMV antiviral: -79.6*; VACV Venus inh: -22.4%

How did COc1cc(-c2nc3ccc(N4CCN(C)CC4)cc3[nH]2)cc(OC)c1OC do in these assays?
FMDV antiviral: -1.3%; VACV mCherry inh: -12.9%; HCV inh: 7.94µM*; HCMV antiviral: 90.8; VACV Venus inh: -8.3%; Giardia FBPA inh: inconclusive

How did COc1ccccc1OCCn1cc(/C=N/NC(=O)c2ccncc2)c2ccccc21 do in these assays?
FMDV antiviral: inconclusive; VACV mCherry inh: inactive; HCV inh: -22.1%; HCMV antiviral: -5.5; VACV Venus inh: -1.3%; Giardia FBPA inh: -8.9%

How did CCC1CN(CCNC(=O)c2cccc(C(=O)OC)c2)Cc2cc(OC)ccc2O1 (stereo not given) do in these assays?
FMDV antiviral: 54.1%; VACV mCherry inh: -14.0%; VACV Venus inh: -2.6%

How did O=C(C=CC(=O)OC1CCCCC1)OC1CCCCC1 do in these assays?
FMDV antiviral: 1.7%; VACV mCherry inh: -6.2%; HCV inh: 12.4%; HCMV antiviral: -16.5; VACV Venus inh: -18.6%

How did CCOC(=O)c1c(NC(=O)/C=C/C(=O)O)sc(C)c1-c1ccc(C(C)(C)C)cc1 do in these assays?
FMDV antiviral: 17.8µM*; VACV mCherry inh: inconclusive; HCV inh: inconclusive; HCMV antiviral: inconclusive; VACV Venus inh: inconclusive; Giardia FBPA inh: 29.2%

How did Cc1cccc(NC(c2ccccc2C)c2ccc3ccc(C)nc3c2O)n1 (stereo not given) do in these assays?
FMDV antiviral: inconclusive; VACV mCherry inh: inconclusive; HCMV antiviral: -39.2; VACV Venus inh: -16.2%

Results for CCCCN(CCCNC(=O)c1c(C)cc(=O)oc1C)c1ccccc1 ?
FMDV antiviral: -1.0%; HCV inh: 3.98µM*; HCMV antiviral: 24.4; Giardia FBPA inh: 1.0%

Results for Cc1ccc(/C=C2/NC(=O)N(c3ccccc3)C2=O)o1 ?
FMDV antiviral: 21.6%; HCV inh: -15.2%; HCMV antiviral: inconclusive; Giardia FBPA inh: -29.8%

How did Cc1cc(OCC(=O)OCC(=O)N2CCCCC2)ccc1Cl do in these assays?
FMDV antiviral: -13.9%; VACV mCherry inh: inactive; HCMV antiviral: 11.9; VACV Venus inh: -6.5%

What do the screens show for `CC(C)(C)C(=O)Nc1ccccc1C(=O)NCCC(=O)Nc1ccccc1`?
FMDV antiviral: -14.8%; VACV mCherry inh: 2.4%; HCV inh: -11.0%; HCMV antiviral: -7.2; VACV Venus inh: -0.7%

What do the screens show for `Cc1cc(OCCCCCN2CCCC2)ccc1Cl`?
FMDV antiviral: -13.4%; HCV inh: 10µM*; HCMV antiviral: -14.8; Giardia FBPA inh: -21.9%
